This note sets out measurements from paper PMC7862700, “An all-to-all approach to the identification of sequence-specific readers for epigenetic DNA modifications on cytosine”.

What all share (assay): DAPPL (digital affinity profiling via proximity ligation, sequencing); 10 mM Tris-HCl pH 7.5, 50 mM NaCl, 1 mM DTT, 4% glycerol, room temperature, 30 min; GST-TFs on glutathione beads, 16-mer random dsDNA library, 0.1% formaldehyde crosslink after washing; high values mean tight binding
One assay deals with T1, FEV (Homo sapiens, UniProt Q99581 1-238).
T1 sequence: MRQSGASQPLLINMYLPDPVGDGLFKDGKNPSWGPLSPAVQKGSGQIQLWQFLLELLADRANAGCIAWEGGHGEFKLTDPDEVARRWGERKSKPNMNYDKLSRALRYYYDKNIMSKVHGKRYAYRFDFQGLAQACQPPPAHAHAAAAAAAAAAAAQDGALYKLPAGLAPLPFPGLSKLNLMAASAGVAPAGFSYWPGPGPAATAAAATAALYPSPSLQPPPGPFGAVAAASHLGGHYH
The note with it: protein: recombinant; tags: N-terminal GST; dsDNA, one strand shown. Put shortly: (§1)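 Binding signal is each hexamer's read frequency for a factor divided by its frequency in the tag-only sample. The factors were GST-fused human transcription factors from yeast, captured on glutathione beads, DNA-barcoded and pooled with that sample. Pools were incubated with 200 nmole of a random double-stranded 16-mer DNA library in Tris/NaCl/DTT/glycerol buffer at room temperature for 30 min, then washed, crosslinked with 0.1% formaldehyde, proximity-ligated with BsaI/T4 ligase (1 h, 37 °C), PCR-amplified and sequenced on an Illumina NextSeq500.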

The next assay concerns the target ETV5 (Homo sapiens, UniProt P41161 1-510). The note with it: protein: recombinant; tags: N-terminal GST; dsDNA, one strand shown. The gist of the method:
as §1

The next assay deals with HSF1 (Homo sapiens, UniProt Q00613 1-529). The note with it: protein: recombinant; tags: N-terminal GST; chain copies: 3; dsDNA, one strand shown. Put shortly:
as §1

For a further assay, the target named is T2, SPIC (Homo sapiens, UniProt Q8N5J4 1-248).
T2 sequence: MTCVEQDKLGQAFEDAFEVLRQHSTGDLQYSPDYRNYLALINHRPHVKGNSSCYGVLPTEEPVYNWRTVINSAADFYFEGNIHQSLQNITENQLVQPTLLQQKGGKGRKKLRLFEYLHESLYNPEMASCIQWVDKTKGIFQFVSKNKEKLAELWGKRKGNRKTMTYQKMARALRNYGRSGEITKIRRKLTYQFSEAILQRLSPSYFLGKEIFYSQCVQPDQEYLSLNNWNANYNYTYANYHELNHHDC
The note with it: protein: recombinant; tags: N-terminal GST; dsDNA, one strand shown. Put shortly:
as §1

For the next assay, the target named is ELF4 (Homo sapiens, UniProt Q99607 1-663). The note with it: protein: recombinant; tags: N-terminal GST; dsDNA, one strand shown. Put shortly:
as §1

Another assay concerns the target T3, ELK4 (Homo sapiens, UniProt P28324-2 1-405).
T3 sequence: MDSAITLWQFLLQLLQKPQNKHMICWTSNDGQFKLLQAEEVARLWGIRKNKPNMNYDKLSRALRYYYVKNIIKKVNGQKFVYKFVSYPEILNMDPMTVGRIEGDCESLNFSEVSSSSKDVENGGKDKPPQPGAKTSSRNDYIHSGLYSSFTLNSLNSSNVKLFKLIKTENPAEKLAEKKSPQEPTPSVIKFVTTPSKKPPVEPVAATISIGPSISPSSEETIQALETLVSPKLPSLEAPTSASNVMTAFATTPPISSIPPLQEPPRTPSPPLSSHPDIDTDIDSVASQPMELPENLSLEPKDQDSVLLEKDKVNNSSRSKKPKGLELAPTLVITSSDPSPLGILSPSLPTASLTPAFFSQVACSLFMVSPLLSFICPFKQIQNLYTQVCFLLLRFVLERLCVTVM
The note with it: protein: recombinant; tags: N-terminal GST; dsDNA, one strand shown. The gist of the method:
as §1

The target of a further assay is T4, ETV2 (Homo sapiens, UniProt O00321 1-342).
T4 sequence: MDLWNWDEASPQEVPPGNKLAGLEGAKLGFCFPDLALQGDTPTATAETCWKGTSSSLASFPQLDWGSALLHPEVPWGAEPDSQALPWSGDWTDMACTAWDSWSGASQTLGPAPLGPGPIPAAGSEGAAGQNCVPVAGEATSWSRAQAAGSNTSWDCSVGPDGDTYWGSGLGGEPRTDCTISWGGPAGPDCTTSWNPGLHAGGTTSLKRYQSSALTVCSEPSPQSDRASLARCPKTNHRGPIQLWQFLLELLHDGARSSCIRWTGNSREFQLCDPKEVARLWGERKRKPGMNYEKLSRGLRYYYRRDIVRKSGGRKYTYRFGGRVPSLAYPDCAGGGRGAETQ
The note with it: protein: recombinant; tags: N-terminal GST; dsDNA, one strand shown. The gist of the method: as §1

In a further assay the target is T5, ELF3 (Homo sapiens, UniProt P78545 1-371).
T5 sequence: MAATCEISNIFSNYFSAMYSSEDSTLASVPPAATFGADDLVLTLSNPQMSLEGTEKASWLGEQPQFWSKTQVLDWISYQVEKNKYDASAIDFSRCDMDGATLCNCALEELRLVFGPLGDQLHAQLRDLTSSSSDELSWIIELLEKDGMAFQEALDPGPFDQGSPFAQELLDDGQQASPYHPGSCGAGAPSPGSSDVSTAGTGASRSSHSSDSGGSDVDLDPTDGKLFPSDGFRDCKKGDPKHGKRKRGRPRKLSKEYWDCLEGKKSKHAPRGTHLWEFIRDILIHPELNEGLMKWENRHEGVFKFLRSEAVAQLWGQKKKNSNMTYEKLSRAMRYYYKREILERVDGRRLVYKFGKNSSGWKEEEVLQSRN
The note with it: protein: recombinant; tags: N-terminal GST; dsDNA, one strand shown. Put shortly: as §1

Another assay deals with CRX (Homo sapiens, UniProt O43186 1-299). The note with it: protein: recombinant; tags: N-terminal GST; dsDNA, one strand shown. Put shortly:
as §1

The target of the next assay is ETV1 (Homo sapiens, UniProt P50549 1-477). The note with it: protein: recombinant; tags: N-terminal GST; dsDNA, one strand shown. Put shortly: as §1
Sequence of ETV1 (P50549 whole entry): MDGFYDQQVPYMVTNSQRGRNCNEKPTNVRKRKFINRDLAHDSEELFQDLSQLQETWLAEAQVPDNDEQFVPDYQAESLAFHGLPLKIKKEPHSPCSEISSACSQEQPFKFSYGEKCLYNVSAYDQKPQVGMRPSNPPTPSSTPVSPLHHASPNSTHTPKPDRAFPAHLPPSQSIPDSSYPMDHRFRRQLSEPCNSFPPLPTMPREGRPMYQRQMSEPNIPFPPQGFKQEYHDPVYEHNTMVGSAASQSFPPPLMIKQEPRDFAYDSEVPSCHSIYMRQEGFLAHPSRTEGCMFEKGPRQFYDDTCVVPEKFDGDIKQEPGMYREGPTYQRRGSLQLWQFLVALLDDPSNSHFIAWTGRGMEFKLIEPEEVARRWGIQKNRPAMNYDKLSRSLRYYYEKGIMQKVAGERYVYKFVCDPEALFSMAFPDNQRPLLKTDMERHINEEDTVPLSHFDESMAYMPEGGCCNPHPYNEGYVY
The target in a further assay is T6, ERF (Homo sapiens, UniProt P50548 1-548).
T6 sequence: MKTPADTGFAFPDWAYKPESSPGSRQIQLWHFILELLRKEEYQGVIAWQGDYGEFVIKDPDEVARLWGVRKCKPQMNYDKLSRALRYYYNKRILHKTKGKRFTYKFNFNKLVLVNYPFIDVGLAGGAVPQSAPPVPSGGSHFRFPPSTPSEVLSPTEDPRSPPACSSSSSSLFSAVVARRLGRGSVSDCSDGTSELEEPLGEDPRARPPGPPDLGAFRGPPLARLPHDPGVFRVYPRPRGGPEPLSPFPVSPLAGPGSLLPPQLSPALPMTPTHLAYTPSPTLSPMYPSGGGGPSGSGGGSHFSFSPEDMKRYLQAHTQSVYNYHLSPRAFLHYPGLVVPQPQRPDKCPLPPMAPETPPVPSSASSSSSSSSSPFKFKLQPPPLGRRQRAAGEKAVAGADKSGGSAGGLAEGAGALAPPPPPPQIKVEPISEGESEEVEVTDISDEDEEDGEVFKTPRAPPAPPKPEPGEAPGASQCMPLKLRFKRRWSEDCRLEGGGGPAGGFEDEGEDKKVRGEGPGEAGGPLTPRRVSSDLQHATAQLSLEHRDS
The note with it: protein: recombinant; tags: N-terminal GST; dsDNA, one strand shown. Put shortly:
as §1

The next assay addresses T7, ETV3L (Homo sapiens, UniProt Q6ZN32 1-361).
T7 sequence: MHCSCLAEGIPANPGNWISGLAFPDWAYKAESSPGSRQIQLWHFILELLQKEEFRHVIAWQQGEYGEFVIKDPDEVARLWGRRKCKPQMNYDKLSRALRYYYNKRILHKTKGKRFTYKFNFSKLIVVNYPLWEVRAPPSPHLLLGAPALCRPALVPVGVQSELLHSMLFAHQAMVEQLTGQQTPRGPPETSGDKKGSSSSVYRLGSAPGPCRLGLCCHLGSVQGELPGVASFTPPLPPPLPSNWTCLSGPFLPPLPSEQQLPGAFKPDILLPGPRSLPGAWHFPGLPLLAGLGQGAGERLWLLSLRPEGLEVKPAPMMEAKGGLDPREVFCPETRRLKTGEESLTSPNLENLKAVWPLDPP
The note with it: protein: recombinant; tags: N-terminal GST; dsDNA, one strand shown. Put shortly:
as §1

A further assay concerns the target T8, ETS2 (Homo sapiens, UniProt P15036 1-469).
T8 sequence: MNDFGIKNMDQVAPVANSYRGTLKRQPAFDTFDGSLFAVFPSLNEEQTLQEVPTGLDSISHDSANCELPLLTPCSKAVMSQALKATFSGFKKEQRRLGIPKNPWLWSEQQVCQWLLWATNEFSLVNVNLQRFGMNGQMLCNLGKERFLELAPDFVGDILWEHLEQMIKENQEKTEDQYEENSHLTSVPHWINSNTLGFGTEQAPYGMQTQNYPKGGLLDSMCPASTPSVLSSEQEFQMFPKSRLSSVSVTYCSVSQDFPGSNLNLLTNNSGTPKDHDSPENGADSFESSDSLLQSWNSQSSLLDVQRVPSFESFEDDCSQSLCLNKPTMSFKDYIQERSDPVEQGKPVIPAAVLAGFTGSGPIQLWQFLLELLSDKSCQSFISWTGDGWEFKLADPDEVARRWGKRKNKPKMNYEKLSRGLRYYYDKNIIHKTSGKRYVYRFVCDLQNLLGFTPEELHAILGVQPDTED
The note with it: protein: recombinant; tags: N-terminal GST; dsDNA, one strand shown. The gist of the method: as §1

For a further assay, the target named is T9, SPDEF (Homo sapiens, UniProt O95238 1-335).
T9 sequence: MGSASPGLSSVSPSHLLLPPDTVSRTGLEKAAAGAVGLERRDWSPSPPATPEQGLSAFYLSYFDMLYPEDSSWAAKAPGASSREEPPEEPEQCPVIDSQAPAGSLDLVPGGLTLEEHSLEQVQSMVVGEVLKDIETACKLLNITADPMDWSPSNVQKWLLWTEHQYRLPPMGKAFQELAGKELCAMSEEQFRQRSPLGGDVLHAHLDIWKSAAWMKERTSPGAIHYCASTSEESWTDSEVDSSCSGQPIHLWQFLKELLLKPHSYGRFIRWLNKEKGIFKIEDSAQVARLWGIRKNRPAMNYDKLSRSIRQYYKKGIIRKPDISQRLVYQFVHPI
The note with it: protein: recombinant; tags: N-terminal GST; dsDNA, one strand shown. The gist of the method: as §1

A further assay deals with T10, ETV7 (Homo sapiens, UniProt Q9Y603 1-341).
T10 sequence: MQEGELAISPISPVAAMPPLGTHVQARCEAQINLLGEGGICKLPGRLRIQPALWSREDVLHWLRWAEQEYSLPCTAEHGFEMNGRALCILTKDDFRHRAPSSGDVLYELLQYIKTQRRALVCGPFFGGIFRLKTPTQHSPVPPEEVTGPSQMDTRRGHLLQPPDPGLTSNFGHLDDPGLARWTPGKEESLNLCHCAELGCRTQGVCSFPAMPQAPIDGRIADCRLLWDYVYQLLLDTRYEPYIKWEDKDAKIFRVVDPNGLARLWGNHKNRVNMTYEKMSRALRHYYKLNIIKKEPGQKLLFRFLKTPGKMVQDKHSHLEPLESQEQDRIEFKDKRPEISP
The note with it: protein: recombinant; tags: N-terminal GST; dsDNA, one strand shown. The gist of the method:
as §1

The target in the next assay is T11, ELF5 (Homo sapiens, UniProt Q9UKW6-2 1-255).
T11 sequence: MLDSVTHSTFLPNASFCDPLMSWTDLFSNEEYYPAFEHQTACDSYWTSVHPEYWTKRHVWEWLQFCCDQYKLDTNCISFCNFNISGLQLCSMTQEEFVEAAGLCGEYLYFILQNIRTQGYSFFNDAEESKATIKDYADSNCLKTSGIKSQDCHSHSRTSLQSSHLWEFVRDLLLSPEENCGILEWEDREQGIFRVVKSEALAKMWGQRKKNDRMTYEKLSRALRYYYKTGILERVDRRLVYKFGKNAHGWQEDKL
The note with it: protein: recombinant; tags: N-terminal GST; dsDNA, one strand shown. Put shortly: as §1

The next assay concerns the target T12, ETV3 (Homo sapiens, UniProt P41162-2 1-143).
T12 sequence: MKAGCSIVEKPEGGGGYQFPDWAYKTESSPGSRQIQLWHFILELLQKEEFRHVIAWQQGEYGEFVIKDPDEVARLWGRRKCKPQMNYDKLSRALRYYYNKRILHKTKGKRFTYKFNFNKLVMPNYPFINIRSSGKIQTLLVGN
The note with it: protein: recombinant; tags: N-terminal GST; dsDNA, one strand shown. The gist of the method: as §1

Another assay addresses ETV6 (Homo sapiens, UniProt P41212 1-452). The note with it: protein: recombinant; tags: N-terminal GST; dsDNA, one strand shown. The gist of the method: as §1

Sequence of CRX (O43186 whole entry): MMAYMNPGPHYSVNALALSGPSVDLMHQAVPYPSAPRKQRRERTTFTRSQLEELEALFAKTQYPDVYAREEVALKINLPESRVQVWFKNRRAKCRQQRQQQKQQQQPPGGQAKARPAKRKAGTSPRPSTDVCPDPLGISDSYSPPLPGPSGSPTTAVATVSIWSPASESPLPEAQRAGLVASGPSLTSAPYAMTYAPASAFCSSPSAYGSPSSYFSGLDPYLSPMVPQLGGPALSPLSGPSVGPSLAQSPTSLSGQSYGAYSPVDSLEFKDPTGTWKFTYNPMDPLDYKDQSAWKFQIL
Sequence of HSF1 (Q00613 whole entry): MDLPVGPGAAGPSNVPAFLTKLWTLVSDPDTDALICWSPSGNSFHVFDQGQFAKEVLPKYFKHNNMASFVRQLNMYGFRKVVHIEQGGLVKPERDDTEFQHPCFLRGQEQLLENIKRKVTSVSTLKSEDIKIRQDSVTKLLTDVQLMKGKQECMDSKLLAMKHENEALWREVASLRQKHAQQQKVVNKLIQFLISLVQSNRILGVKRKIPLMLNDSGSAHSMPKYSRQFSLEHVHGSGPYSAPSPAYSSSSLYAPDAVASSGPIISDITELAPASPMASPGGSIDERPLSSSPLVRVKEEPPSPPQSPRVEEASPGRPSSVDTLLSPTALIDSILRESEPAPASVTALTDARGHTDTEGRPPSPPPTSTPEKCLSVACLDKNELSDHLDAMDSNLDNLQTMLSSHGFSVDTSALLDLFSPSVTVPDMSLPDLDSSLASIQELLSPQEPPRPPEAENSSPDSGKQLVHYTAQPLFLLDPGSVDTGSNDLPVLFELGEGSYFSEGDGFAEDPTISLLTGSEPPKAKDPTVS
Sequence of ETV6 (P41212 whole entry): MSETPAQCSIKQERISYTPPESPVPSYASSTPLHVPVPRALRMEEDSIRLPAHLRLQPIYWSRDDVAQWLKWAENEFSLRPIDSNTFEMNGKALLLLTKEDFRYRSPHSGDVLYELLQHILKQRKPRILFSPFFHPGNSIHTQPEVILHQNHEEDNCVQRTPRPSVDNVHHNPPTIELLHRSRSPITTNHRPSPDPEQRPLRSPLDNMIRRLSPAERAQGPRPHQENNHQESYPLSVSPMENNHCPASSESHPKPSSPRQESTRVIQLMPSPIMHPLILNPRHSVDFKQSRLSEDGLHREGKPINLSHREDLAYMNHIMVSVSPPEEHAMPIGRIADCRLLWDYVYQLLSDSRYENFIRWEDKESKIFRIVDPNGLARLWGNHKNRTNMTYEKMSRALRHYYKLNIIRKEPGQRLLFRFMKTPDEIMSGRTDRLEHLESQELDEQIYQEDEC
Sequence of ELF4 (Q99607 whole entry): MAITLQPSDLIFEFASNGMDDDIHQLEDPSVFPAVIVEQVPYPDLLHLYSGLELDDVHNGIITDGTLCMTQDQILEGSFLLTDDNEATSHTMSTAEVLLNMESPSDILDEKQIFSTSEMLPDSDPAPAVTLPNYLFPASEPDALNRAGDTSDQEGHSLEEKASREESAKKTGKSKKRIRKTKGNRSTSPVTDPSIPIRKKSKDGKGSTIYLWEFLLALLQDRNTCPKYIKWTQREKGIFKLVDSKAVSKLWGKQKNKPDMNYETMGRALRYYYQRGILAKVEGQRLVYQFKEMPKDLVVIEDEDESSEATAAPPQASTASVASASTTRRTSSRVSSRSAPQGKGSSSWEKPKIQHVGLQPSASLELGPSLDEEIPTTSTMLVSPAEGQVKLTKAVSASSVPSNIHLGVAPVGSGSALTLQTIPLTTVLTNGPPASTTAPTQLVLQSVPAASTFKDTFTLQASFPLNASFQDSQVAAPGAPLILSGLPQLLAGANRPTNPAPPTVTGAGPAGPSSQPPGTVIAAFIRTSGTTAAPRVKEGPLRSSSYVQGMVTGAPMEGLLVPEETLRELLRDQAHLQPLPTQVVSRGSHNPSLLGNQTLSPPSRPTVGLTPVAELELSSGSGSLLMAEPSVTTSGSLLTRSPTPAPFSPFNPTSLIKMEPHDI
Sequence of ETV5 (P41161 whole entry): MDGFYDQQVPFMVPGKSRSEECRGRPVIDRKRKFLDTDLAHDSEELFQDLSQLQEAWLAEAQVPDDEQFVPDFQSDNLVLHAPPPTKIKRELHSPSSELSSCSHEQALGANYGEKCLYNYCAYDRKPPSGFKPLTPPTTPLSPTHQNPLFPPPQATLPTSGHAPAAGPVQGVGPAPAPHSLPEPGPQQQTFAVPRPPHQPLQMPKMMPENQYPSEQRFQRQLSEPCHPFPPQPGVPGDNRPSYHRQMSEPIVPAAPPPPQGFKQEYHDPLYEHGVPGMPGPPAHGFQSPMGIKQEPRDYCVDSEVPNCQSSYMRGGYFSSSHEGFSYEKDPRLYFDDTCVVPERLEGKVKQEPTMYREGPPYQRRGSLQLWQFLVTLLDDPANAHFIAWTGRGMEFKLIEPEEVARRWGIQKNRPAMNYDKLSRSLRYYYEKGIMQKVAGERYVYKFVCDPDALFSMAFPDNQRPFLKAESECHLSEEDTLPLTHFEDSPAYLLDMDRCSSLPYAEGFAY

As to ACCTCT, the binding signal with FEV was 1.3 fold enrichment (6-mer frequency, TF over GST control); in the assay with ETV5 it was 1.31 fold enrichment (6-mer frequency, TF over GST control); in the assay with HSF1 it was 1.18 fold enrichment (6-mer frequency, TF over GST control); in the assay with SPIC, 1.47 fold enrichment (6-mer frequency, TF over GST control); in the assay with ELF4, 1.33 fold enrichment (6-mer frequency, TF over GST control); with ELK4 it was 1.29 fold enrichment (6-mer frequency, TF over GST control). Moreover, the binding signal with ETV2 was 1.35 fold enrichment (6-mer frequency, TF over GST control); with ELF3, 1.51 fold enrichment (6-mer frequency, TF over GST control); in the assay with CRX it was 1.19 fold enrichment (6-mer frequency, TF over GST control); with ETV1 it was 1.3 fold enrichment (6-mer frequency, TF over GST control); in the assay with ERF it was 1.52 fold enrichment (6-mer frequency, TF over GST control); in the assay with ETV3L it was 1.32 fold enrichment (6-mer frequency, TF over GST control). Besides, the binding signal with ETS2 is 1.23 fold enrichment (6-mer frequency, TF over GST control); with SPDEF, 1.4 fold enrichment (6-mer frequency, TF over GST control); with ETV7 it was 1.48 fold enrichment (6-mer frequency, TF over GST control); with ELF5 it was 1.34 fold enrichment (6-mer frequency, TF over GST control); with ETV3 it was 1.4 fold enrichment (6-mer frequency, TF over GST control); in the assay with ETV6, 1.39 fold enrichment (6-mer frequency, TF over GST control).
